Inconclusive results are not listed. Activity calls are given as the source filed them. Unless noted, calls follow the shape of the dose curve; as a rule, active = well fitted curve in either direction with a large enough effect (not every such curve was filed as active); inconclusive = small, poorly fitted or top-dose-only effect, or another doubt; inactive = flat fitted curve, though single readings scatter.
Tests used:
[1] = biological target: Lysosomal acid glucosylceramidase (Homo sapiens) (UniProt P04062); assay: Glucocerebrosidase-p2 (AID 348; in the data active = potency below about 10 µM; also: potency is read from the fitted curve at half-maximal effect); conditions: purified GBA, blue fluorogenic substrate, 40 min
Summary of the method: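 Normal human glucocerebrosidase (0.2 nM) with blue fluorogenic substrate (80 uM final) in citrate/phosphate pH 5.9 with 10mM sodium taurocholate, 0.01% tween-20; 40 min RT, NaOH/glycine stop; fluorescence Ex 365/Em 440; AC50 from a titration from 0.6 nM upwards.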

[2] = AP1 Signaling Pathway (AID 357); conditions: ME-180 AP-1-bla reporter, EGF-induced, beta-lactamase ratio, 5 h; at 7.69 µM (top of the series) unless noted;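 also: ME-180 reporter cells stimulated with EGF at its EC50 level; % is scaled to controls: 0 for no effect and ±100 for the full control effect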
Summary of the method: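 A ratiometric CCF4 readout (405 nm excitation; 460 and 530 nm emission) quantified AP-1-driven beta-lactamase in ME-180 cells after 5 h with compound and EC50 EGF; AC50 values were derived for activators and inhibitors.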

[3] = Stat Signaling Pathway (AID 446); conditions: ME-180 (cervical carcinoma) SIE beta-lactamase reporter, IL-6 stimulated, 5 h; at 7.69 µM (top of the series) unless noted;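 also: ME-180 cervical cancer cells given 40 pM IL-6 alongside compound; SIE-controlled beta-lactamase reporter measured as 460/530 nm FRET emission ratio; % is scaled to controls: 0 for no effect and ±100 for the full control effect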
Summary of the method: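 Overnight-plated ME-180 cells bearing a STAT Inducible Element beta-lactamase reporter; 5 h co-exposure to compound and 40 pM IL-6; values normalized to 300 pM IL-6 and 125 nM JAK inhibitor controls.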

[4] = biological target: Glucocorticoid receptor (Homo sapiens) (UniProt P04150); assay: GR-GFP Redistribution (AID 450;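 active = compounds whose dose series gives a full or clear partial fitted curve of increased nuclear translocation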; also: potency is read from the fitted curve at half-maximal effect); conditions: U2OS GR-GFP nuclear translocation, laser cytometry, 2 h
[5] = biological target: Glucocorticoid receptor (Homo sapiens) (UniProt P04150); assay: GR-EFC Redistribution (AID 451; calls by dose curve; also: potency is read from the fitted curve at half-maximal effect); conditions: CHO-K1 GR-EFC translocation, beta-gal luminescence, 2 h
Summary of the method: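 Translocation of GR-ED fusion to nuclear EA restores b-gal, read by luminescence after 1 h room-temperature detection. Engineered CHO-K1 biosensor cells, 1,000/well, exposed 2 h at 37 C to titrations up to 46 uM final.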

[6] = biological target: Mitogen-activated protein kinase 10 (Mus musculus) (UniProt Q61831); assay: JNK3 AlphaScreen Assay (AID 530); conditions: JNK3 lysate, c-Jun phosphorylation; series mostly up to 57.1 µM;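 also: kinase came from lysate of stimulated human HepG2 cells; signal reports phosphorylation of biotinylated GST-cJun 1-79 at Ser73 with 10 µM ATP; % is scaled to controls: 0 for no effect and ±100 for the full control effect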
Summary of the method: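 qHTS titrations with 15 min compound pre-incubation before adding ATP (10 uM final). Read-out: AlphaScreen of Ser73-phosphorylated biotin-GST-cJun using HepG2 lysate JNK3 activated by IL-1β and TNFα.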

[7] = biological target: Cytochrome P450 2C19 (Homo sapiens) (UniProt P33261); assay: qHTS Assay for Inhibitors and Substrates of Cytochrome P450 2C19 (AID 899; active = well fitted curve in the direction sought with a large enough effect; an effect the other way counts as inactive or inconclusive; also: % is scaled to controls: 0 for no effect and ±100 for the full control effect; nearly all actives have a fitted effect of over 60% in size); conditions: recombinant CYP2C19, luciferin-H EGE luminescence; series mostly up to 11.4 µM
Summary of the method: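 Reactions contain 5nM enzyme, 10uM Luciferin-H EGE (KM) and 50mM KPO4; compound preincubates 10 min at 37C, NADPH regeneration starts turnover for 60 min. Luminescence after detection reagent gives activity.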

[8] = biological target: 3',5'-cyclic-AMP phosphodiesterase 4B (Homo sapiens) (UniProt Q07343); assay: qHTS Assay for Inhibitors of PDE-IV (AID 607; active = well fitted activation curve with a large enough effect in the main read-out, with a control signal flat, not every such curve was filed as active; also: % of control where 0% means no effect); conditions: HEK293 ACTOne CNG channel cells, membrane potential fluorescence; series mostly up to 22.9 µM
Summary of the method: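 Live HEK293 cells with a modified cyclic nucleotide-gated (CNG) channel report intracellular cAMP via membrane-potential dye fluorescence (ex 535/em 590 nm). Endogenous PDE-IV was targeted. Compounds were tested at up to 22.9 uM final; RO 20-1724 100 uM served as control.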

[9] = biological target: Cytochrome P450 3A4 (Homo sapiens) (UniProt P08684); assay: qHTS Assay for Inhibitors and Substrates of Cytochrome P450 3A4 (AID 884; active = well fitted curve in the direction sought with a large enough effect; an effect the other way counts as inactive or inconclusive; also: % is scaled to controls: 0 for no effect and ±100 for the full control effect; nearly all actives have a fitted effect of over 50% in size); conditions: recombinant CYP3A4, Luciferin-PPXE luminescence; series mostly up to 57.1 µM
Summary of the method: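 Luminescent readout of luciferin produced by CYP3A4 (20 nM) dealkylation of Luciferin-PPXE, 25 uM (its KM). NADPH-driven reaction ran 60 min at RT after 10 min compound preincubation; data scaled to 57 uM ketoconazole as 100% inhibition.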

[10] = biological target: Cytochrome P450 2D6 (Homo sapiens) (UniProt P10635); assay: qHTS Assay for Inhibitors and Substrates of Cytochrome P450 2D6 (AID 891; active = well fitted curve in the direction sought with a large enough effect; an effect the other way counts as inactive or inconclusive; also: potency is read from the fitted curve at half-maximal effect; nearly all actives have a fitted effect of over 60% in size); conditions: recombinant CYP2D6, luciferin-ME EGE luminescence; series mostly up to 11.4 µM
Summary of the method: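 Luminescent read-out of luciferin formed by 5 nM human CYP2D6 demethylating 30 uM Luciferin-ME EGE (Km level) over 60 min at room temperature after NADPH regeneration addition. Data normalized to full inhibition by 1.43 uM quinidine.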

[11] = biological target: Cytochrome P450 1A2 (Homo sapiens) (UniProt P05177); assay: p450-cyp1a2 (AID 410; calls by dose curve;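 also: -100% = full effect of reference inhibitor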); conditions: recombinant CYP1A2, luciferin-ME demethylation, luminescence; series mostly up to 11.4 µM
Summary of the method: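 Luminescent demethylation readout: Luciferin-ME (100uM, equal to Km) turned over by 20nM CYP1A2 for 60 min at room temperature after NADPH regeneration addition, following 10 min compound preincubation. Normalization used 57 uM furafylline as full inhibition.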

[12] = NFAT Signaling Pathway (AID 444); conditions: Jurkat NFAT-bla M1, carbachol, beta-lactamase ratio, 5 h; at 7.69 µM (top of the series) unless noted;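 also: carbachol stimulus at about its EC50 of 1 µM final; % is scaled to controls: 0 for no effect and ±100 for the full control effect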
Summary of the method: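 Read-out: CCF4 FRET ratio (460 nm/530 nm) after 1 h RT dye loading, used for %activity and AC50 from titration series. Cells: Jurkat NFAT-β-lactamase/M1 line, treated with compound plus 1 uM carbachol for 5 h, 37 °C.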

[13] = biological target: Ubiquitin carboxyl-terminal hydrolase 1 (Homo sapiens) (UniProt O94782); assay: Inhibitors of USP1/UAF1: Pilot qHTS (AID 504865; active = well fitted curve in the direction sought with a large enough effect; an effect the other way counts as inactive or inconclusive;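 also: rhodamine fluorescence freed from ubiquitin-rhodamine substrate followed over time; top concentration of the series differs between compounds; % is scaled to controls: 0 for no effect and ±100 for the full control effect; nearly all actives have a fitted effect of over 35% in size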); conditions: purified USP1/UAF1, Ub-rhodamine cleavage fluorescence; series mostly up to 114 µM
Summary of the method: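 1nM USP1/UAF1 + cpd, 15 min RT; start w/ Ub-Rho 150nM final; kinetic FL 480/540 nm, 6 reads q60 s. Buffer 50mM HEPES pH 7.8, 0.5mM EDTA, 1mM TCEP, 0.01% Tween-20, 0.1 mg/ml BSA.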

Chain of 3',5'-cyclic-AMP phosphodiesterase 4B (Homo sapiens) (Q07343 whole entry, looked up): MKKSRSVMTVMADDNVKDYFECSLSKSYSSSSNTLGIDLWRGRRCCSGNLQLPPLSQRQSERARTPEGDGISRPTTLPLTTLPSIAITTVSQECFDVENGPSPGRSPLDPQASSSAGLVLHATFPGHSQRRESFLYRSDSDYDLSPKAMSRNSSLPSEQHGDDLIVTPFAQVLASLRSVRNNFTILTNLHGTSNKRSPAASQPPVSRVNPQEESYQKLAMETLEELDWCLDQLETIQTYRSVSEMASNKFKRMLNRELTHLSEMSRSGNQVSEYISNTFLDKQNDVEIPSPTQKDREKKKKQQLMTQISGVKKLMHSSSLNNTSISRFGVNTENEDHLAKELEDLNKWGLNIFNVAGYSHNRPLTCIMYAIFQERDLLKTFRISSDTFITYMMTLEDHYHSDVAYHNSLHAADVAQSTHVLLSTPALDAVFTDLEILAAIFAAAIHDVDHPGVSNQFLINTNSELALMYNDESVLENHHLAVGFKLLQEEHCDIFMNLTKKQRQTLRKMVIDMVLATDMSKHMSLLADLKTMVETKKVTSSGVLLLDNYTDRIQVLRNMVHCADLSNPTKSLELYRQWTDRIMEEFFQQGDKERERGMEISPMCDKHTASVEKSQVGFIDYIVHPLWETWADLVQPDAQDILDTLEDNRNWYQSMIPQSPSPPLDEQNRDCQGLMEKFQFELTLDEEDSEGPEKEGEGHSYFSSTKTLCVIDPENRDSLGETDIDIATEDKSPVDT
Chain of Glucocorticoid receptor (Homo sapiens) (P04150 whole entry, looked up, the tested form may be a part): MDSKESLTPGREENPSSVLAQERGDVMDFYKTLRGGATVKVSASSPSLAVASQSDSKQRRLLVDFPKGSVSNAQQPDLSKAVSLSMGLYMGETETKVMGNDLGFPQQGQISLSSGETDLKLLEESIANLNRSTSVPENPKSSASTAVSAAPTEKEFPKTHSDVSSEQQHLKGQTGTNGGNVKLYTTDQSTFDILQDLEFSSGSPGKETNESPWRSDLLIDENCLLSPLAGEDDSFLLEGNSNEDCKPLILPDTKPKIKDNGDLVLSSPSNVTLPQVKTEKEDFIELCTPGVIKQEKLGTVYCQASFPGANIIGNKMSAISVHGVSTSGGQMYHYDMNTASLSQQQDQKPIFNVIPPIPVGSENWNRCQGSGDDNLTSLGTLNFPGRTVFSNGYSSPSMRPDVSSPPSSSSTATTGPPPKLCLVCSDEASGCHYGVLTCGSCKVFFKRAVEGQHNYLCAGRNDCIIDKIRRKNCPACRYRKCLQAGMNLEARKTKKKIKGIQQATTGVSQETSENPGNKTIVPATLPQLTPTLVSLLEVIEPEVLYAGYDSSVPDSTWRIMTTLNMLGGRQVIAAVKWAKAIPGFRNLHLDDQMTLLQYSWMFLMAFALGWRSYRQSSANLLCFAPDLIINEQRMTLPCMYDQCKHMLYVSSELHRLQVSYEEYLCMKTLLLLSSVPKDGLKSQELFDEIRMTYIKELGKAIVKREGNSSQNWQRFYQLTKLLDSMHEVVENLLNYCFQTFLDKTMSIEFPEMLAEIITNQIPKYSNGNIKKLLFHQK
Chain of Lysosomal acid glucosylceramidase (Homo sapiens) (P04062 whole entry, looked up): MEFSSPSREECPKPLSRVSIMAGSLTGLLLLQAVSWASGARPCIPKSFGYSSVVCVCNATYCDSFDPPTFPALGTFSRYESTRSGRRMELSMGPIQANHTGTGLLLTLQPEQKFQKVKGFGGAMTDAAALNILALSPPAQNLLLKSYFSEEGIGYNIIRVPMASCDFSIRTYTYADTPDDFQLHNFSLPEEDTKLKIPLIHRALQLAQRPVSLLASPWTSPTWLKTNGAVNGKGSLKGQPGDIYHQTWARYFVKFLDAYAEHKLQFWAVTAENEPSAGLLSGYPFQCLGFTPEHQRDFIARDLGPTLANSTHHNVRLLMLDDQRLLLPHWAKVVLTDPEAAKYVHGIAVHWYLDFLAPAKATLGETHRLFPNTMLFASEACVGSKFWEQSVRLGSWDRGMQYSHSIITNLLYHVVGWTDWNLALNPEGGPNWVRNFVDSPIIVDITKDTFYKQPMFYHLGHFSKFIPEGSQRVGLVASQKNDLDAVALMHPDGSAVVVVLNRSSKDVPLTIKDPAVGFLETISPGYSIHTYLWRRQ
Chain of Cytochrome P450 2D6 (Homo sapiens) (P10635 whole entry, looked up): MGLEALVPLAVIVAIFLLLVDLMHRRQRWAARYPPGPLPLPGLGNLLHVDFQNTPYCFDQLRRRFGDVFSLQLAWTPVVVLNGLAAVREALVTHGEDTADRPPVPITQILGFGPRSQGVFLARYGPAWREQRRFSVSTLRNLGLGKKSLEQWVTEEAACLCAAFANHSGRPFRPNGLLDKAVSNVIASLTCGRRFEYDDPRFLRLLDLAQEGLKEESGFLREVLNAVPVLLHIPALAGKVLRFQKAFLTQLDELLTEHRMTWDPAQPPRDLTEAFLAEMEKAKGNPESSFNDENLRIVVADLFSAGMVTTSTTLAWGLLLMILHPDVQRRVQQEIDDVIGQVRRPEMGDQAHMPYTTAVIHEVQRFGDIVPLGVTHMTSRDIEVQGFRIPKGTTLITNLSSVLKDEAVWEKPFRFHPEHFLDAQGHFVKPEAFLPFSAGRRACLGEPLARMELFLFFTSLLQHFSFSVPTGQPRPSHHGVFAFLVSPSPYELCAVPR
Chain of Cytochrome P450 2C19 (Homo sapiens) (P33261 whole entry, looked up): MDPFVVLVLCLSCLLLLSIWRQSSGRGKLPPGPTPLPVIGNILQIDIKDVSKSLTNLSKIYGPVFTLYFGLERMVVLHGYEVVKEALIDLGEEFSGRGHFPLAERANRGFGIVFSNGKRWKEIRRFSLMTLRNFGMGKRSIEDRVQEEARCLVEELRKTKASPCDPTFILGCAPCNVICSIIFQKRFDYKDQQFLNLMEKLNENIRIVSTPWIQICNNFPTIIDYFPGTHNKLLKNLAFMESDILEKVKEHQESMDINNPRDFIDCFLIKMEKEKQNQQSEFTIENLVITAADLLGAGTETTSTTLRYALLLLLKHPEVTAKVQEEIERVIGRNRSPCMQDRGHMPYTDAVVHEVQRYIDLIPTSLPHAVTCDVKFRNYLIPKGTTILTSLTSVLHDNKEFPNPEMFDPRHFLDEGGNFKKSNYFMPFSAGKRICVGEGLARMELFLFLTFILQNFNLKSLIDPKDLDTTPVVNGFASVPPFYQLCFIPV
Chain of Ubiquitin carboxyl-terminal hydrolase 1 (Homo sapiens) (O94782 whole entry, looked up): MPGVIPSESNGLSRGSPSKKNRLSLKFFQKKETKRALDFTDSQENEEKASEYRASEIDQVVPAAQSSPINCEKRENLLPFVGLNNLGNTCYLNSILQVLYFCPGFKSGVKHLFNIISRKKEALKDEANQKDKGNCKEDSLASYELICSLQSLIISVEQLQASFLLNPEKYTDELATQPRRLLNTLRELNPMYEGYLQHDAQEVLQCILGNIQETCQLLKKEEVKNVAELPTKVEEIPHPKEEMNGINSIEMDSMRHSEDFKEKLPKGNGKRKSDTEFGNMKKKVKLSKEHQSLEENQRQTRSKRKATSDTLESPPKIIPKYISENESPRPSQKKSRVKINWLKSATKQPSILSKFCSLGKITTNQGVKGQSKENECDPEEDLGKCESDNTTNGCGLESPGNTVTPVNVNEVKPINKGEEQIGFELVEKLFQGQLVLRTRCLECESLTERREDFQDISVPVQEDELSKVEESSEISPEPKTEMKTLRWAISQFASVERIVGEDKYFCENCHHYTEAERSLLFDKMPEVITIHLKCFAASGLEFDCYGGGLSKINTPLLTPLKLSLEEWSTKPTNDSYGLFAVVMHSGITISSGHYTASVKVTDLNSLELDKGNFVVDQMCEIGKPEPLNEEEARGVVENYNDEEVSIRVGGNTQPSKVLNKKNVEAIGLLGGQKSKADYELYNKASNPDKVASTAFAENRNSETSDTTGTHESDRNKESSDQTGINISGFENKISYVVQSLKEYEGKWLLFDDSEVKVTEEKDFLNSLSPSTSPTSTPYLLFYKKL
Chain of Cytochrome P450 1A2 (Homo sapiens) (P05177 whole entry, looked up): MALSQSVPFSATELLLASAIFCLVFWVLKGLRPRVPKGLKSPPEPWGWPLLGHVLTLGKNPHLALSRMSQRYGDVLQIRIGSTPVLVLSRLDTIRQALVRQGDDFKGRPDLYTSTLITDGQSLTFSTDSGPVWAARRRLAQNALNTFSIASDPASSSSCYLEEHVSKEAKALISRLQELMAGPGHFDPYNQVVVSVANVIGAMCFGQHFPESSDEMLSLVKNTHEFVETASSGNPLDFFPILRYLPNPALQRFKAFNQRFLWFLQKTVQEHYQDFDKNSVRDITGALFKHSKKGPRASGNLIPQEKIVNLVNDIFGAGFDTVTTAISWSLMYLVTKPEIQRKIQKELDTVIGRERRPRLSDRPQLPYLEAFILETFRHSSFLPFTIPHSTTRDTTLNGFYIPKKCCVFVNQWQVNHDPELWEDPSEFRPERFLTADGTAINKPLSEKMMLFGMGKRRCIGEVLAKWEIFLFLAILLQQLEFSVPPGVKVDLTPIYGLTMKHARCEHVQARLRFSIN
Chain of Cytochrome P450 3A4 (Homo sapiens) (P08684 whole entry, looked up): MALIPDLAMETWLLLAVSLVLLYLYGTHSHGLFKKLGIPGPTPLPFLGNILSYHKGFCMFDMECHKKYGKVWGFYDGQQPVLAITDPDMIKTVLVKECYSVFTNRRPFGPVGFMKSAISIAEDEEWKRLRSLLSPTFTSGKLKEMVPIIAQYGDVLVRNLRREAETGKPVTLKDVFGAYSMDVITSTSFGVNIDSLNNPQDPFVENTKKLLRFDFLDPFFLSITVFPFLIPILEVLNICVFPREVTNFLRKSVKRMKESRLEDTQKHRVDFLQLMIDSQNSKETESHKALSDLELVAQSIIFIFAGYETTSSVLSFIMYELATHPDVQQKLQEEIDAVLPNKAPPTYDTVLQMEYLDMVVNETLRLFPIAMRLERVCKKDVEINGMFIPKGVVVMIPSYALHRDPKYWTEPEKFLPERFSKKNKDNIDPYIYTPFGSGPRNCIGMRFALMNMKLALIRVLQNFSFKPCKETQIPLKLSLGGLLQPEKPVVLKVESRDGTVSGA

c1cc(C2N3CCCN2CC3)ccn1 (configuration not stated)
inactive: Potency [1] > 11.4 µM | activity change, negative = inhibition [2] 2.62% | activity, negative = inhibition [3] 3.03% | Potency [4] > 46 µM | Potency [5] > 9.22 µM | activity change, negative = inhibition [6] 2.87% [at 11.4 µM] | Potency [7]

Cc1ccc(S(=O)(=O)O[C@H]2CN3CCC2CC3)cc1
inactive: Potency [1] > 11.4 µM | activity change, negative = inhibition [2] 10.6% | activity, negative = inhibition [3] -1.72% | Potency [4] > 46 µM | Potency [5] > 9.22 µM | activity change, negative = inhibition [6] 5.42% [at 11.4 µM] | outcome [8]

C[C@H]1CC[C@@]2(NC1)O[C@@H]1C[C@@H]3[C@@H]4CC=C5C[C@@H](O)CC[C@]5(C)[C@@H]4CC[C@]3(C)[C@H]1[C@@H]2C
inactive: Potency [1] > 11.4 µM | activity, negative = inhibition [3] 7.42% | Potency [4] > 46 µM | Potency [5] > 9.22 µM | activity change, negative = inhibition [6] -0.366% [at 11.4 µM] | outcome [8] | activity change, negative = inhibition [9] 33.7% [at 11.4 µM]

CC1(C)N=C(N)N=C(N)N1c1cccc(C(=O)Nc2ccc(S(=O)(=O)F)cc2)c1
active: Potency [10] 2 µM
inactive: Potency [1] > 11.4 µM | activity change, negative = inhibition [2] -0.165% | activity, negative = inhibition [3] 9.13% | Potency [4] > 46 µM | Potency [5] > 9.22 µM | activity change, negative = inhibition [6] 7.01% [at 11.4 µM] | outcome [8]

COc1ccc(C[C@@H]2NC[C@H](O)[C@@H]2OC(C)=O)cc1
active: activity change, negative = inhibition [2] -118% [at 17.2 µM] | activity change, negative = inhibition [12] -130% [at 17.2 µM] | activity, negative = inhibition [3] -101% [at 17.2 µM]
inactive: Potency [11] | Potency [4] > 20.6 µM | Potency [5] > 20.6 µM | Potency [6] | Potency [13]

From PubChem BioAssay (NCATS)
